# Reference: PMC7862700, “An all-to-all approach to the identification of sequence-specific readers for epigenetic DNA modifications on cytosine”
# Assays:
# Experiment in all cases: DAPPL (digital affinity profiling via proximity ligation, sequencing); 10 mM Tris-HCl pH 7.5, 50 mM NaCl, 1 mM DTT, 4% glycerol, room temperature, 30 min; GST-TFs on glutathione beads, 16-mer random dsDNA library, 0.1% formaldehyde crosslink after washing; high values mean tight binding
# [1] = target: T1, FEV (Homo sapiens, UniProt Q99581 1-238); settings: protein: recombinant; tags: N-terminal GST; dsDNA, one strand shown
# T1 sequence: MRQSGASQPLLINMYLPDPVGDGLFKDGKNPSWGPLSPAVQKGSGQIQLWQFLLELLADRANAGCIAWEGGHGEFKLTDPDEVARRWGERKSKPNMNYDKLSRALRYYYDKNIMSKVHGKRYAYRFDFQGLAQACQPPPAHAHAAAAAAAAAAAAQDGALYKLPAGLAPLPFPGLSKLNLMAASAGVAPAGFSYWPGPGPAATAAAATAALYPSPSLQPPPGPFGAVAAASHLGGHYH
# How it was run: (§1)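 Binding signal is defined as a hexamer's read frequency for one factor over its frequency for the tag-only sample. To obtain reads, GST-fused human transcription factors were expressed in yeast, captured on glutathione beads, barcoded with DNA and pooled with that sample. Pools met 200 nmole of a 16-mer random double-stranded DNA library in Tris/NaCl/DTT/glycerol buffer for 30 min at room temperature before washing, 0.1% formaldehyde crosslinking, proximity ligation (BsaI/T4 ligase, 1 h, 37 °C), PCR and Illumina NextSeq500 sequencing.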
# [2] = target: ETV5 (Homo sapiens, UniProt P41161 1-510); settings: protein: recombinant; tags: N-terminal GST; dsDNA, one strand shown
# Chain of ETV5 (P41161 whole entry): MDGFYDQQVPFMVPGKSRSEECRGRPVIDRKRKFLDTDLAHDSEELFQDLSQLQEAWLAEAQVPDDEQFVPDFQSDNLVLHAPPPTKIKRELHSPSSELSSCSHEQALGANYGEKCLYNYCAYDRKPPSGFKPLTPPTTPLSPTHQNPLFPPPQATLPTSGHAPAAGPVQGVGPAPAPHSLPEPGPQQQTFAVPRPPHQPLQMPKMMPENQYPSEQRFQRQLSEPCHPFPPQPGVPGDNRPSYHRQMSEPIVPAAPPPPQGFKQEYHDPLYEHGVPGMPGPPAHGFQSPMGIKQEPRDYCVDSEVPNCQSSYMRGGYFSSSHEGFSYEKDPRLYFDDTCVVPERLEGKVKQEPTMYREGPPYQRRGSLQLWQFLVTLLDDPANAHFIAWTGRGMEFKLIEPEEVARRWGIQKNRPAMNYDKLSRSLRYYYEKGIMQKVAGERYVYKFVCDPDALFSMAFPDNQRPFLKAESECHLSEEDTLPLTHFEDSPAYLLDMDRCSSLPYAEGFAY
# How it was run: as §1
# [3] = target: HSF1 (Homo sapiens, UniProt Q00613 1-529); settings: protein: recombinant; tags: N-terminal GST; chain copies: 3; dsDNA, one strand shown
# Chain of HSF1 (Q00613 whole entry): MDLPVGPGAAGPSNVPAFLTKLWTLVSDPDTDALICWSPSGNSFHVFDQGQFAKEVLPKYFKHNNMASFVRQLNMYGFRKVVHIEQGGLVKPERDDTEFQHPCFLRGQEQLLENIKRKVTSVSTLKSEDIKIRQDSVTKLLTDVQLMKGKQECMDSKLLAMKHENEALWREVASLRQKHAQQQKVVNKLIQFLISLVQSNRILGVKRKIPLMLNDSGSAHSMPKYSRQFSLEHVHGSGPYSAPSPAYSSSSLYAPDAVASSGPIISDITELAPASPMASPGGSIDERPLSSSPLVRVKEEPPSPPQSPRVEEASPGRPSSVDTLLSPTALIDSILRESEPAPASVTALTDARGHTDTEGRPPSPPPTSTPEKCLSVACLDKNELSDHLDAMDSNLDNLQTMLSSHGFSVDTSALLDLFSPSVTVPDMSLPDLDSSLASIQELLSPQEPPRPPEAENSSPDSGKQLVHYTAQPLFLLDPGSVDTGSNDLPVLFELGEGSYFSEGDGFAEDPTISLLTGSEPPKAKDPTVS
# How it was run: as §1
# [4] = target: T2, SPIC (Homo sapiens, UniProt Q8N5J4 1-248); settings: protein: recombinant; tags: N-terminal GST; dsDNA, one strand shown
# T2 sequence: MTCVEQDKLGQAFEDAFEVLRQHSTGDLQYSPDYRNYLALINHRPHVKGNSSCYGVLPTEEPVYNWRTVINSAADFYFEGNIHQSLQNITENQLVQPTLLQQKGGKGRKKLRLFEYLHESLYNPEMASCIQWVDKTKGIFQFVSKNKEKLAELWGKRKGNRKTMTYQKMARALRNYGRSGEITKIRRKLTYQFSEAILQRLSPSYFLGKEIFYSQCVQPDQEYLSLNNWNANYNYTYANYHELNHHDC
# How it was run: as §1
# [5] = target: ELF4 (Homo sapiens, UniProt Q99607 1-663); settings: protein: recombinant; tags: N-terminal GST; dsDNA, one strand shown
# Chain of ELF4 (Q99607 whole entry): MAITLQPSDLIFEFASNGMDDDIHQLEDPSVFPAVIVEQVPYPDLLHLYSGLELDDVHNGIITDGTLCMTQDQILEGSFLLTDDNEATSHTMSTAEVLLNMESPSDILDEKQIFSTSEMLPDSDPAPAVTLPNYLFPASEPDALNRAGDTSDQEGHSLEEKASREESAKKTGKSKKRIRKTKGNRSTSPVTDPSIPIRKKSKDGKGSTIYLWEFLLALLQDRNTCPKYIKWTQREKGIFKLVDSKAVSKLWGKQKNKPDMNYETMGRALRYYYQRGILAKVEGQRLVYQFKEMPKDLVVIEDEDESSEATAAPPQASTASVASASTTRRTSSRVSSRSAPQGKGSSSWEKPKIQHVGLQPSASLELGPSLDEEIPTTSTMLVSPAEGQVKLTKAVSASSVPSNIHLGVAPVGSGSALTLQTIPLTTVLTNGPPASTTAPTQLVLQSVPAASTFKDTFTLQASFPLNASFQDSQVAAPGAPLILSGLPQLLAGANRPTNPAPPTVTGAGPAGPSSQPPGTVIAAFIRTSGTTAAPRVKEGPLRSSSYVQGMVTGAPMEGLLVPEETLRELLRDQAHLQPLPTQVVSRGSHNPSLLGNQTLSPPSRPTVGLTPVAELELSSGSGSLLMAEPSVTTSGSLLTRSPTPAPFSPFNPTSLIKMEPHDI
# How it was run: as §1
# [6] = target: T3, ELK4 (Homo sapiens, UniProt P28324-2 1-405); settings: protein: recombinant; tags: N-terminal GST; dsDNA, one strand shown
# T3 sequence: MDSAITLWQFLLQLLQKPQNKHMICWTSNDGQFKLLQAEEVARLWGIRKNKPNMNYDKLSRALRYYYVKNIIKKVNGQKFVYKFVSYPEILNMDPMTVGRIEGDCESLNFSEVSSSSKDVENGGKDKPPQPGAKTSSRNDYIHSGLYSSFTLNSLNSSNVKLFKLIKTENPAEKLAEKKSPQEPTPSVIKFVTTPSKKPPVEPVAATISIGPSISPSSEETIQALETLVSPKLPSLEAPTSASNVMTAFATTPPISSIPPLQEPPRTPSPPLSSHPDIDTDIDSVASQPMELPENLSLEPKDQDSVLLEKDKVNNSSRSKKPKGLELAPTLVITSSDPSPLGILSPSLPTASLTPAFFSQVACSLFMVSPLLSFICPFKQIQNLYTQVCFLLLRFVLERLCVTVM
# How it was run: as §1
# [7] = target: T4, ETV2 (Homo sapiens, UniProt O00321 1-342); settings: protein: recombinant; tags: N-terminal GST; dsDNA, one strand shown
# T4 sequence: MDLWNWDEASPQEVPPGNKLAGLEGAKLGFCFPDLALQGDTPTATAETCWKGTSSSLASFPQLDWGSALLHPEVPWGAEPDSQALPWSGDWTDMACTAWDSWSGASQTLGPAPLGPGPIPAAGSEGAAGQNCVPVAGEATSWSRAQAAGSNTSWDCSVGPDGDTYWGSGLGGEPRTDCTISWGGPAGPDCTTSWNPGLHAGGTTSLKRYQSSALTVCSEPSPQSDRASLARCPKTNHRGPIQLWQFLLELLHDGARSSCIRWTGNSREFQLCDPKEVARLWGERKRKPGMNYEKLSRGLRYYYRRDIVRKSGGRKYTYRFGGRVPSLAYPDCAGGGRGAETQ
# How it was run: as §1
# [8] = target: CRX (Homo sapiens, UniProt O43186 1-299); settings: protein: recombinant; tags: N-terminal GST; dsDNA, one strand shown
# Chain of CRX (O43186 whole entry): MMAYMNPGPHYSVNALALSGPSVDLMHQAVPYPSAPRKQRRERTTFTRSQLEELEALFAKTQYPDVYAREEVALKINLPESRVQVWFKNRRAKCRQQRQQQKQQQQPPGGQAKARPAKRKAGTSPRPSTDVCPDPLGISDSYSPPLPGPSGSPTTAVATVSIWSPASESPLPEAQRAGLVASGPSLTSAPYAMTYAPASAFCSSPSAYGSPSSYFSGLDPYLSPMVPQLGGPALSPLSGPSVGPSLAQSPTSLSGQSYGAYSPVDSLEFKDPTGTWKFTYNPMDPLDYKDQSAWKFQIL
# How it was run: as §1
# [9] = target: ETV1 (Homo sapiens, UniProt P50549 1-477); settings: protein: recombinant; tags: N-terminal GST; dsDNA, one strand shown
# Chain of ETV1 (P50549 whole entry): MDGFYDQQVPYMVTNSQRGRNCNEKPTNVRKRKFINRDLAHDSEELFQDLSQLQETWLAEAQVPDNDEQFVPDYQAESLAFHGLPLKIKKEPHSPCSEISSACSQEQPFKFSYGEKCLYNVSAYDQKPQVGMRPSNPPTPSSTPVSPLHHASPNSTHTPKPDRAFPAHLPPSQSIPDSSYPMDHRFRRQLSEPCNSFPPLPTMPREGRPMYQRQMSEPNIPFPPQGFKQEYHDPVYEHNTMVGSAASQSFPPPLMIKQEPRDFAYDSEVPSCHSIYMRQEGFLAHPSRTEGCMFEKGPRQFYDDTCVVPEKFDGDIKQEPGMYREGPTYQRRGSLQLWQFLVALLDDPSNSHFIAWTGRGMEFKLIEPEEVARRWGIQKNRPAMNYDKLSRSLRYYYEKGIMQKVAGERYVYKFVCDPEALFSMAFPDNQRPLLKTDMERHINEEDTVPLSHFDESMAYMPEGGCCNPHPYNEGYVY
# How it was run: as §1
sequence,measurement,setting,value
GATGAA,binding signal,[1],"1.13 fold enrichment (6-mer frequency, TF over GST control)"
same,binding signal,[2],"1.13 fold enrichment (6-mer frequency, TF over GST control)"
same,binding signal,[3],"1.21 fold enrichment (6-mer frequency, TF over GST control)"
same,binding signal,[4],"1.11 fold enrichment (6-mer frequency, TF over GST control)"
same,binding signal,[5],"1.2 fold enrichment (6-mer frequency, TF over GST control)"
same,binding signal,[6],"1.21 fold enrichment (6-mer frequency, TF over GST control)"
same,binding signal,[7],"1.13 fold enrichment (6-mer frequency, TF over GST control)"
same,binding signal,[8],"1.22 fold enrichment (6-mer frequency, TF over GST control)"
same,binding signal,[9],"1.27 fold enrichment (6-mer frequency, TF over GST control)"
